The text below walks through data of PubChem BioAssay.

Molecules are shown by their SMILES. Active and inactive are the calls of the source.

The subject of experiment [1] is PRMT1 (protein arginine N-methyltransferase 1). As to the kind of experiment: PRMT1 binders on small-molecule microarrays, primary screen, biochemical, small-molecule microarray, 635 nm fluorescence (AID 1088).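 Further: binding of Prmt1 protein to compounds spotted on small-molecule microarray slides.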 As to conditions: small-molecule microarray binding, higher = more signal.
Experiment [2] can be described thus: yeast growth modulation, basal conditions, primary screen, YJM789 clinical isolate, OD600, 24 h (AID 1089).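 Further: growth of clinical yeast isolate S. cerevisiae YJM 789 seeded 1000 cells per well; test concentration not given here.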 As to conditions: S. cerevisiae YJM789 growth, higher = more signal, called active from +8 up or from −8 down.
A short description of experiment [3]: fission yeast growth modulation, primary screen, strain 972, OD600, 24 h, no modulator (AID 1090).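 Further: basal condition with compound alone and no growth modifier present; test concentration not given here.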 The conditions noted are these: S. pombe 972 growth, higher = more signal, called active from +8 up or from −8 down.
Experiment [4] can be described thus: S. cerevisiae growth modulation with rapamycin, primary screen, strain BY4716, OD600, 96 h (AID 1091). Further: test concentration not given here. The conditions noted are these: higher = more signal, called active from +8 up or from −8 down.
In experiment [5] the target is Torsin-1A-interacting protein 2 (Homo sapiens) (UniProt Q8NFQ8). Put plainly: LULL1 binders on small-molecule microarray, primary screen, cell lysate, human LULL1 lysate, 635/667 nm fluorescence (AID 1092).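 Further: probe is lysate of COS7 cells overexpressing human LULL1; score merges per-feature 667 nm fluorescence with signal-to-noise.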 The conditions noted are these: hLULL1 lysate binding, 635 nm fluorescence, higher = more signal.
The nature of experiment [6]: E. coli growth modulation, two-sided OD650, primary screen, E. coli filamentation project, strain DRC41, 24 h (AID 1093).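 Further: MC1000 strain lacking acrAB efflux and sulA so SOS filamentation is blocked; test concentration not given here.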 As to conditions: OD650, 24 h, higher = more signal, called active from +8 up or from −8 down.
Experiment [7] is described as follows: small-molecule microarray binders of probe aLefty2, primary screen, biochemical, biotinylated probe, 635/667 nm fluorescence (AID 1094).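 Further: score merges spot fluorescence near 667 nm with spot signal-to-noise ratio.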 The conditions noted are these: higher = more signal.
The subject of experiment [8] is Noggin (protein binding on small-molecule microarray). As to the kind of experiment: Noggin binders on small-molecule microarray, primary screen, biochemical, 635/667 nm fluorescence (AID 1095).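 Further: score merges 667 nm feature fluorescence with signal to noise over triplicate slides.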 As to conditions: 635 nm fluorescence, higher = more signal.
For experiment [9], the target named is Neurogenic locus notch homolog protein 3 (Homo sapiens) (UniProt Q9UM47). As to the kind of experiment: NOTCH3 binders on small-molecule microarray, primary screen, biochemical, 635/667 nm fluorescence (AID 1096). The conditions noted are these: NOTCH3 binding, 635 nm fluorescence, higher = more signal.
Experiment [10] is described as follows: small-molecule microarray binders of probe aEGFR, primary screen, biochemical, biotinylated probe, 635/667 nm fluorescence (AID 1097).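 Further: probe is a biotinylated anti-EGFR antibody binding compounds printed on slides; score combines fluorescence near 667 nm and signal to noise of each spot.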 The conditions noted are these: higher = more signal.
In experiment [11] the test system is Plasmodium falciparum Sir2 (PF13_0152, Sir2A). As to the kind of experiment: pfSir2 binders on small-molecule microarrays, primary screen, biochemical, small-molecule microarray, 635 nm fluorescence (AID 1098).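 Further: score merges spot fluorescence intensity with its signal-to-noise ratio.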 The conditions noted are these: small-molecule microarray binding, fluorescence 635 nm; higher = more signal.
Experiment [12] in a line: small-molecule microarray binders of probe aDKK1, primary screen, biochemical, biotinylated probe, 635/667 nm fluorescence (AID 1099).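 Further: score merges 667nm spot fluorescence with signal to noise across triplicate slides; reference of the scale not given here.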 The conditions noted are these: higher = more signal.
The nature of experiment [13]: small-molecule microarray binders of probe aCHRDL2, primary screen, biochemical, biotinylated probe, 635/667 nm fluorescence (AID 1100). As to conditions: higher = more signal.
Experiment [14] is described as follows: splicing luciferase reporter signal modulators, primary screen, spliceosome inhibition project, cell-based, HEK293, splice +/- reporter (AID 1101).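 Further: HEK293 cells carrying a splicing-competent luciferase reporter gene; test concentration not given here.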 The conditions noted are these: luminescence, 24 h, higher = more signal, called active from +8 up or from −8 down.
Experiment [15] addresses Fibroblast growth factor 10 (Homo sapiens) (UniProt O15520). As to the kind of experiment: FGF10 binders on small-molecule microarrays, primary screen, biochemical, small-molecule microarray, 635 nm fluorescence (AID 1102). The conditions noted are these: FGF10 binding, fluorescence 635 nm, higher = more signal.
Experiment [16] concerns glycogen synthase kinase-3 (GSK3A per assay name; protocol says GSK3B). Put plainly: GSK3 binders on small-molecule microarrays, primary screen, biochemical, small-molecule microarray, 635 nm fluorescence, GSK3A (AID 1103). Further: the record names both GSK3A and GSK3B. The conditions noted are these: small-molecule microarray binding, fluorescence 635 nm; higher = more signal.
For experiment [17], the target named is Epidermal growth factor receptor (Homo sapiens) (UniProt P00533). As to the kind of experiment: EGFR binders on small-molecule microarrays, primary screen, biochemical, small-molecule microarray, 635 nm fluorescence (AID 1104).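 Further: score merges 667 nm emission intensity with spot signal to noise over triplicate slides.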 As to conditions: EGFR binding, higher = more signal.
Experiment [18] has as its target Follistatin-related protein 3 (Homo sapiens) (UniProt O95633). Put plainly: FSTL3 binders on small-molecule microarrays, primary screen, biochemical, small-molecule microarray, 635 nm fluorescence (AID 1105).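 Further: score merges emission near 667 nm and signal to noise per printed spot across three slides.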 As to conditions: FSTL3 binding, higher = more signal.
The target of experiment [19] is Dickkopf-related protein 1 (Homo sapiens) (UniProt O94907). Put plainly: DKK1 binders on small-molecule microarrays, primary screen, biochemical, small-molecule microarray, 635 nm fluorescence scan (AID 1106).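 Further: score merges emission near 667 nm with signal to noise over three replicate slides.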 The conditions noted are these: DKK1 binding, higher = more signal.
The subject of experiment [20] is Inhibin beta A chain (activin A). As to the kind of experiment: INHBA (activin A) binders on microarrays, primary screen, biochemical, small-molecule microarray, 635 nm fluorescence scan (AID 1107).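 Further: mouse activin A protein probed at 4.33 µg/mL on printed slides; score merges bound-protein fluorescence near 667 nm with spot signal-to-noise.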 The conditions noted are these: small-molecule microarray binding, higher = more signal.

Dickkopf-related protein 1 (Homo sapiens), sequence (O94907 whole entry, looked up): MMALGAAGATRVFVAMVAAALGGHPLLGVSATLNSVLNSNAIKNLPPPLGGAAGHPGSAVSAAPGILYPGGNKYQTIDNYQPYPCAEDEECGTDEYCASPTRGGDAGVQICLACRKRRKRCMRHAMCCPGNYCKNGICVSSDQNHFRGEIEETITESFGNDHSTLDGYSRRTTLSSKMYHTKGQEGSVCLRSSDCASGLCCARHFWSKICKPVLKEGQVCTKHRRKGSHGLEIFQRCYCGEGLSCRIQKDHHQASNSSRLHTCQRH
Epidermal growth factor receptor (Homo sapiens), sequence (P00533 whole entry, looked up): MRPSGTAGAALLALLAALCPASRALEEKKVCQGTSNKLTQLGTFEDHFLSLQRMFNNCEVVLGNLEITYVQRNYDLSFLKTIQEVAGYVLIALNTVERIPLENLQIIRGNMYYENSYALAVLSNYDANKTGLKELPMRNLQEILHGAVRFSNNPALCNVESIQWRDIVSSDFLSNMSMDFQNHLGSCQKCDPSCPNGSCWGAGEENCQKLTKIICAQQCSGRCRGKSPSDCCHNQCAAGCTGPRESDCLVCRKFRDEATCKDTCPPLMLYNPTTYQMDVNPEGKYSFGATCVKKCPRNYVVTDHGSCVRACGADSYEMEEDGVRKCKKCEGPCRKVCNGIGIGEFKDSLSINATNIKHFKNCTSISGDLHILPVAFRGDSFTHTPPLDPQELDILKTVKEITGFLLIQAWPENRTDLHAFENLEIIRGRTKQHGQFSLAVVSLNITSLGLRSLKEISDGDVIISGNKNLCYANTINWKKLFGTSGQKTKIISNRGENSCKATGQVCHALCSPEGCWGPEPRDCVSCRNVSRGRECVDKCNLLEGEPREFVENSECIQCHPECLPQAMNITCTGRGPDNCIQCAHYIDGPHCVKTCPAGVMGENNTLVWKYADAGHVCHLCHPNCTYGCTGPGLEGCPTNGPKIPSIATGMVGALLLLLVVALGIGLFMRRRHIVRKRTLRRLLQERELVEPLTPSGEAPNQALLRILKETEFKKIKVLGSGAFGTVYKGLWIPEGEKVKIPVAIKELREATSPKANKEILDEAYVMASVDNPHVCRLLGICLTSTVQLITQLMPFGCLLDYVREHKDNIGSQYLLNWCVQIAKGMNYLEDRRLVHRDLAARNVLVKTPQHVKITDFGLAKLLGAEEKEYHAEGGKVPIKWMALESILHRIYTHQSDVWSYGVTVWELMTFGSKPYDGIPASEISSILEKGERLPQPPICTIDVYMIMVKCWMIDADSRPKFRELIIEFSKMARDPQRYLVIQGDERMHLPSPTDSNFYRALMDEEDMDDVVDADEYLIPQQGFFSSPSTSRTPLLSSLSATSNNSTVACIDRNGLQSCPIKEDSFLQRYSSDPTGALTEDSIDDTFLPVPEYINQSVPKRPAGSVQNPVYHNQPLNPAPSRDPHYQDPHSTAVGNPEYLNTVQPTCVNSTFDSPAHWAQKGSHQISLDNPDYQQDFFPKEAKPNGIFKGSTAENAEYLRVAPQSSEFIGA
Neurogenic locus notch homolog protein 3 (Homo sapiens), sequence (Q9UM47 whole entry, looked up): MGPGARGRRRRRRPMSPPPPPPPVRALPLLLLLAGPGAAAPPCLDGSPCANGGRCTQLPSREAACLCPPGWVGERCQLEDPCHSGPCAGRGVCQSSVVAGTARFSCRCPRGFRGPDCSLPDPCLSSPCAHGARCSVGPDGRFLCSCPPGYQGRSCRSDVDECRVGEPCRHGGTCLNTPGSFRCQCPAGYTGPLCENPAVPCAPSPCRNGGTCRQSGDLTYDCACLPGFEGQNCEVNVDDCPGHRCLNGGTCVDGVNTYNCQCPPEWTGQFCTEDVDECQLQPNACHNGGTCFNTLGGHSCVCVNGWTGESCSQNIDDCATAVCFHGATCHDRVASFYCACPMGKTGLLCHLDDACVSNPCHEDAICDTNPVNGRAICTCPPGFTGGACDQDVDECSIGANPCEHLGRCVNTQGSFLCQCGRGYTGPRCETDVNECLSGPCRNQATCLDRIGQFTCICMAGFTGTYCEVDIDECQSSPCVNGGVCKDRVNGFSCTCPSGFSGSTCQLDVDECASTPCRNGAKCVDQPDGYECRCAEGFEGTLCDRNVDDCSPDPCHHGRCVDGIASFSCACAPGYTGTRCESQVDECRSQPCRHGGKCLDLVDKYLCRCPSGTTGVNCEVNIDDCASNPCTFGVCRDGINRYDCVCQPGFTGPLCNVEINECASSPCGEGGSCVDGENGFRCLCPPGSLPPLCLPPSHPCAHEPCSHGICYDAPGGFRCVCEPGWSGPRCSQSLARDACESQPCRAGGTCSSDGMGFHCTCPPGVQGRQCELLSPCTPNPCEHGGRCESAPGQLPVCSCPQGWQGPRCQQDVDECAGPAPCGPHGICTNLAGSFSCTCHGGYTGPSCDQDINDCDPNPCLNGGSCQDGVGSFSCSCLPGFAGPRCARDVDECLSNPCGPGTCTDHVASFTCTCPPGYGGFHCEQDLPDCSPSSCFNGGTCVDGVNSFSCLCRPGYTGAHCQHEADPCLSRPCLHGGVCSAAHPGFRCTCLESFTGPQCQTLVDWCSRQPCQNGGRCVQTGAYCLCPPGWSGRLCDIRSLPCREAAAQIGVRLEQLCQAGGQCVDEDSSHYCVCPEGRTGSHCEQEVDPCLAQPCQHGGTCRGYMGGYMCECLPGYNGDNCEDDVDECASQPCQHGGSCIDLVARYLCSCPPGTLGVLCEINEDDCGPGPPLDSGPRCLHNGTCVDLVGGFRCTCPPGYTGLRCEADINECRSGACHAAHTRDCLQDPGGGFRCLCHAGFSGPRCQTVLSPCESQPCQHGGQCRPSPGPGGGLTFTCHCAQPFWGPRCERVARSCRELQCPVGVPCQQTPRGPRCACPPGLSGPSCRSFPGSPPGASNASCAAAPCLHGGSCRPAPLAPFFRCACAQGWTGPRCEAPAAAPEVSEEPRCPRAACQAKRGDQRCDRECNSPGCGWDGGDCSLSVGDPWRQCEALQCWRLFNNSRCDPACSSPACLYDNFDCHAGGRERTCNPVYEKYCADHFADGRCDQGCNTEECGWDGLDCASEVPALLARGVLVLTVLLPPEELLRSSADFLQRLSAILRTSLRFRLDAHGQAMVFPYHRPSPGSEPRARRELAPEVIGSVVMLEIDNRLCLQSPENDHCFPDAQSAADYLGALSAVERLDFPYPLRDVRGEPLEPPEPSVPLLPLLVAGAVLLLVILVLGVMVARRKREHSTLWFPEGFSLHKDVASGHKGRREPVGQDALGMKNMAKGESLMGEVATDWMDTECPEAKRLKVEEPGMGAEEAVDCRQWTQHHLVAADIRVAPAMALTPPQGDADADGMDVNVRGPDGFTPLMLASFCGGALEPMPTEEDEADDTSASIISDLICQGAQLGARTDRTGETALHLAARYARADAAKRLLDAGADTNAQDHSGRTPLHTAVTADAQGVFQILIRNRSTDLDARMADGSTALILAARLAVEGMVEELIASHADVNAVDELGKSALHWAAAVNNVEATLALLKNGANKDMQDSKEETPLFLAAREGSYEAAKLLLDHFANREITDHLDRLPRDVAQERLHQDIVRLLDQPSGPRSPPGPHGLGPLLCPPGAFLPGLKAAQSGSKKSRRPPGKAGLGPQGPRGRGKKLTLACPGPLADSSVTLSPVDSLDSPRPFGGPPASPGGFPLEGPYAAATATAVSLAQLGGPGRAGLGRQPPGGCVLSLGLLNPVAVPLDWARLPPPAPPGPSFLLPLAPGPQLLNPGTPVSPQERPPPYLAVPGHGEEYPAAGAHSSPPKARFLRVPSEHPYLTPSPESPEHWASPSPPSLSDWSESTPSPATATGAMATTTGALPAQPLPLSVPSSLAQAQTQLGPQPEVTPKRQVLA
Fibroblast growth factor 10 (Homo sapiens), sequence (O15520 whole entry, looked up): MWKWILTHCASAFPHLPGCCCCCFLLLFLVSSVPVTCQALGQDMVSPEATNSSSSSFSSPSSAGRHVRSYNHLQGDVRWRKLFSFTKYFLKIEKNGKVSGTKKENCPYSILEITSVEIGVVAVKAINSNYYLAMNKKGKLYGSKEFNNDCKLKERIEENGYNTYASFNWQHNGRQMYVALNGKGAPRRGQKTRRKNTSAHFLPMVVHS
Torsin-1A-interacting protein 2 (Homo sapiens), sequence (Q8NFQ8 whole entry, looked up): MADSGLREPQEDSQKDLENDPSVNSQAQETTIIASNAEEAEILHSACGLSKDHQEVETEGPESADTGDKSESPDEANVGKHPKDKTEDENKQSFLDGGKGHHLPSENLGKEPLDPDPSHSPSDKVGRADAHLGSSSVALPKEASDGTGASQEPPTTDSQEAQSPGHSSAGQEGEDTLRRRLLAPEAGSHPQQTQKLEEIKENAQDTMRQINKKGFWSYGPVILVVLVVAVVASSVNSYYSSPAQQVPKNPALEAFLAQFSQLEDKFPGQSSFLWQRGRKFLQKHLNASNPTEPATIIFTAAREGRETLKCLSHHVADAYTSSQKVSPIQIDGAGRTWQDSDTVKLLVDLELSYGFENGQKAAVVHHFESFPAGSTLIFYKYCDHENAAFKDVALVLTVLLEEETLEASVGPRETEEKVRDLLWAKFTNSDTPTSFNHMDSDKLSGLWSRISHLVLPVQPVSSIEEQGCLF
Follistatin-related protein 3 (Homo sapiens), sequence (O95633 whole entry, looked up): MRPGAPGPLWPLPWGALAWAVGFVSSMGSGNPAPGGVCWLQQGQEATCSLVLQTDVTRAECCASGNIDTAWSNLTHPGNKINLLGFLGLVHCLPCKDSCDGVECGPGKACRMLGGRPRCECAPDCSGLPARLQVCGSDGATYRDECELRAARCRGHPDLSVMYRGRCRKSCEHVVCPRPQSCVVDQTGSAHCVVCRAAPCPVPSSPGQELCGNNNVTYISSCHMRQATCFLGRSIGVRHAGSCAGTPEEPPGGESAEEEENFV

In the case of `O=C1[C@H]2[C@H]3[C@H](O)[C@H](O)CC(=NOC[C@@H](O)COCc4ccco4)[C@H]3CC[C@H]2C(=O)N1C[C@@H]1CCCO1`, the composite z-score in [1] is 0.629; in experiment [5], -0.884; in [7], -0.138; in experiment [8] it was 0.759; in [9], 0.28; in experiment [10], 0.0872. For the same compound, the composite z-score in [11] was 0.717; in [12], -0.369; in experiment [13], -1.4; in [15], 0.725; in experiment [16] it was 1.2; in experiment [17], 0.947. In addition, the composite z-score in experiment [18] is 0.95; in experiment [19], 1.21; in [20], -0.0262. The z-score in [2] is -0.193 (inactive); in [3], 0.236 (inactive); in experiment [4], -0.318 (inactive); in experiment [6], 0.0018 (inactive); in [14], 0.273 (inactive).
As for `C[C@@H](c1ccccc1)N1C(=O)[C@H]2[C@H]3[C@H](O)[C@H](O)CC(=NOCc4ccccc4)[C@H]3CC[C@H]2C1=O`, the composite z-score in experiment [1] was 1.3; in [5], 2.38; in experiment [7], -0.0942; in experiment [8], 0.374; in [9] it was 0.354; in [10], -0.0424. Also, the composite z-score is 0.8 in experiment [11]; -0.197 in experiment [12]; -0.442 in experiment [13]; 0.601 in [15]; 0.535 in [16]; 0.45 in experiment [17]. Besides, the composite z-score in experiment [18] is 0.44; in [19], 0.312; in experiment [20], -0.27. Further, the z-score was 0.435 (inactive) in experiment [2]; 0.107 (inactive) in experiment [3]; 0.0942 (inactive) in experiment [4]; -0.0659 (inactive) in [6]; -0.0874 (inactive) in [14].
Consider `CC(C)=CCCC(C)=CCON=C1C[C@@H](O)[C@@H](O)[C@@H]2[C@@H]3C(=O)N(C(C)(C)C)C(=O)[C@@H]3CC[C@H]12`, for which the composite z-score in experiment [1] was 0.64; in experiment [5], 0.312; in [7] it was -0.138; in experiment [8], 0.919; in [9] it was 0.539; in experiment [10], -0.0466. Moreover, the composite z-score in experiment [11] is 0.0059; in experiment [12], 0.0507; in experiment [13], -0.396; in experiment [15] it was 0.396; in [16], 0.563; in [17] it was 0.512. Besides, the values for the composite z-score in experiment [18], in [19] and in [20] were 0.392, 0.432 and -0.159, respectively. Moreover, the z-score in experiment [2] is 0.0423 (inactive); in [3] it was 0.473 (inactive); in experiment [4], -0.656 (inactive); in experiment [6] it was 0.281 (inactive); in experiment [14], 0.129 (inactive).
Regarding `C=C(C)C(=O)OCC1CN2[C@@H](CC[C@@H](C)[C@@H]2c2ccc(Br)cc2)C(=O)O1` (stereo not given in full), the composite z-score in experiment [1] was 0.855; in experiment [5], 0.734; in experiment [7], -0.118; in experiment [8], 0.172; in experiment [9] it was 0.947; in [10], -0.128. The composite z-score in experiment [11] was 0.299; in experiment [12], -0.201; in experiment [13] it was -0.118; in experiment [15], 0.237; in experiment [16], 0.363; in experiment [17], -0.202. Also, the figures for the composite z-score in experiment [18], in [19] and in experiment [20] were 0.0267, 0.147 and -0.0608, respectively. Also, the z-score is 0.275 (inactive) in [2]; -0.369 (inactive) in experiment [3]; -0.427 (inactive) in [4]; -0.166 (inactive) in [6]; 0.411 (inactive) in experiment [14].
As for `COC(=O)[C@H]1O[C@@H](c2c(OC)c(OC)c(C)c(OC)c2OC)[C@H](C)[C@@H](O)[C@H]1C`, the composite z-score was 1.03 in [1]; 0.964 in [5]; -0.0131 in experiment [7]; 0.585 in [8]; 1.1 in [9]; 0.0821 in experiment [10]. The composite z-score in experiment [11] was 0.209; in experiment [12], 0.138; in experiment [13], 0.112; in experiment [15], 0.798; in experiment [16], 0.824; in experiment [17] it was 0.0132. In addition, the composite z-score is 0.89 in experiment [18], 0.743 in [19] and -0.311 in [20]. Also, the z-score in experiment [2] is 0.234 (inactive); in [3], 0.346 (inactive); in [4], -0.438 (inactive); in experiment [6], 0.196 (inactive); in [14] it was -0.187 (inactive).
